# Measured values: publication PMC11006913
# Numbering of substitutions follows the chain as printed.
# Experiments:
# Assay in all cases: PBM; 200 nM protein, PBS
# Details in all cases: dsDNA, one strand shown
# NKX2-5 [1] = biological target: NKX2-5 (Homo sapiens, UniProt P52952 125-210, R139K)
# NKX2-5 [2] = biological target: NKX2-5 (Homo sapiens, UniProt P52952 125-210)
# PRRX1 = PRRX1 (Homo sapiens, UniProt P54821 80-166, F113S)
# NKX2-6 [3] = biological target: T1, NKX2-6 (Homo sapiens, UniProt A6NCS4 118-204, R150C)
# T1 sequence: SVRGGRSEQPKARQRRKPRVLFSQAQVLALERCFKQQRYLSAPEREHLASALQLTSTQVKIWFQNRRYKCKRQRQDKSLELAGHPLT
# NKX2-6 [4] = biological target: T2, NKX2-6 (Homo sapiens, UniProt A6NCS4 118-204)
# T2 sequence: T1 sequence with C33R
# NKX2-6 [5] = biological target: T3, NKX2-6 (Homo sapiens, UniProt A6NCS4 118-204, F151L)
# T3 sequence: T1 sequence with C33R, F34L
# NKX3-2 [6] = biological target: NKX3-2 (Homo sapiens, UniProt P78367 192-278, P234S)
# Sequence of NKX3-2 (Homo sapiens, UniProt P78367 192-278, P234S) (P78367 192-278 P234S): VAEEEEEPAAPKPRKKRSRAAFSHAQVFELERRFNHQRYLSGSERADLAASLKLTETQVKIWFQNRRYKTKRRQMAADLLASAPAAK
# NKX3-2 [7] = biological target: NKX3-2 (Homo sapiens, UniProt P78367 192-278)
# Sequence of NKX3-2 (Homo sapiens, UniProt P78367 192-278) (P78367 192-278): as the sequence (P78367 192-278 P234S) above, with S43P counted along it
# HOXA2 [8] = biological target: HOXA2 (Homo sapiens, UniProt O43364 129-215, R185T)
# Sequence of HOXA2 (Homo sapiens, UniProt O43364 129-215, R185T) (O43364 129-215 R185T): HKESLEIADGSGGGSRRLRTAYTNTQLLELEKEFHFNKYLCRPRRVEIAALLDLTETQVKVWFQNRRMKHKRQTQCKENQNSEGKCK
# HOXA2 [9] = biological target: HOXA2 (Homo sapiens, UniProt O43364 129-215, R185K)
# Sequence of HOXA2 (Homo sapiens, UniProt O43364 129-215, R185K) (O43364 129-215 R185K): as the sequence (O43364 129-215 R185T) above, with T57K counted along it
# HOXA2 [10] = biological target: HOXA2 (Homo sapiens, UniProt O43364 129-215, Y150S)
# Sequence of HOXA2 (Homo sapiens, UniProt O43364 129-215, Y150S) (O43364 129-215 Y150S): as the sequence (O43364 129-215 R185T) above, with Y22S, T57R counted along it
# HOXA2 [11] = biological target: HOXA2 (Homo sapiens, UniProt O43364 129-215)
# Sequence of HOXA2 (Homo sapiens, UniProt O43364 129-215) (O43364 129-215): as the sequence (O43364 129-215 R185T) above, with T57R counted along it
# HOXB6 [12] = biological target: HOXB6 (Homo sapiens, UniProt P17509 132-218, K202E)
# Sequence of HOXB6 (Homo sapiens, UniProt P17509 132-218, K202E) (P17509 132-218 K202E): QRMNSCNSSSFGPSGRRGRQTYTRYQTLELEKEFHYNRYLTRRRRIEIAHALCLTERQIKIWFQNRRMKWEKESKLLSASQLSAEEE
# HOXB6 [13] = biological target: HOXB6 (Homo sapiens, UniProt P17509 132-218)
# Sequence of HOXB6 (Homo sapiens, UniProt P17509 132-218) (P17509 132-218): as the sequence (P17509 132-218 K202E) above, with E71K counted along it
# Sequence of NKX2-5 (Homo sapiens, UniProt P52952 125-210) (P52952 125-210): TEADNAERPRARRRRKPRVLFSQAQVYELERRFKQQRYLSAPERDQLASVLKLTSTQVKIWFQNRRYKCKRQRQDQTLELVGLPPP
# Sequence of NKX2-5 (Homo sapiens, UniProt P52952 125-210, R139K) (P52952 125-210 R139K): as the sequence (P52952 125-210) above, with R15K counted along it
# Sequence of PRRX1 (P54821 80-166 F113S): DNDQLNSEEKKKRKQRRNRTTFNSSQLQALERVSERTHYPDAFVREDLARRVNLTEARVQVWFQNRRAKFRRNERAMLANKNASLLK
sequence,measurement,setting,value
GCGTGCGA,binding signal,NKX2-5 [1],"8.9 upbm affinity estimate (log intensity, higher = more binding, comparable within an allelic series)"
same,binding signal,NKX2-5 [2],"8.92 upbm affinity estimate (log intensity, higher = more binding, comparable within an allelic series)"
AGCCGACA,binding signal,NKX2-5 [1],"8.87 upbm affinity estimate (log intensity, higher = more binding, comparable within an allelic series)"
same,binding signal,PRRX1,"9.45 upbm affinity estimate (log intensity, higher = more binding, comparable within an allelic series)"
same,binding signal,NKX2-5 [2],"9.05 upbm affinity estimate (log intensity, higher = more binding, comparable within an allelic series)"
GCTGGGCC,binding signal,NKX2-5 [1],"8.63 upbm affinity estimate (log intensity, higher = more binding, comparable within an allelic series)"
same,binding signal,NKX2-5 [2],"8.61 upbm affinity estimate (log intensity, higher = more binding, comparable within an allelic series)"
CACTTAGC,binding signal,NKX2-5 [1],"12.6 upbm affinity estimate (log intensity, higher = more binding, comparable within an allelic series)"
same,binding signal,PRRX1,"9.83 upbm affinity estimate (log intensity, higher = more binding, comparable within an allelic series)"
same,binding signal,NKX2-6 [3],"11.7 upbm affinity estimate (log intensity, higher = more binding, comparable within an allelic series)"
same,binding signal,NKX2-6 [4],"13.5 upbm affinity estimate (log intensity, higher = more binding, comparable within an allelic series)"
same,binding signal,NKX2-6 [5],"10.8 upbm affinity estimate (log intensity, higher = more binding, comparable within an allelic series)"
same,binding signal,NKX3-2 [6],"12.9 upbm affinity estimate (log intensity, higher = more binding, comparable within an allelic series)"
same,binding signal,NKX2-5 [2],"12.5 upbm affinity estimate (log intensity, higher = more binding, comparable within an allelic series)"
same,binding signal,NKX3-2 [7],"13 upbm affinity estimate (log intensity, higher = more binding, comparable within an allelic series)"
AGCCCGGG,binding signal,NKX2-5 [1],"8.84 upbm affinity estimate (log intensity, higher = more binding, comparable within an allelic series)"
same,binding signal,HOXA2 [8],"7.03 upbm affinity estimate (log intensity, higher = more binding, comparable within an allelic series)"
same,binding signal,HOXA2 [9],"10.2 upbm affinity estimate (log intensity, higher = more binding, comparable within an allelic series)"
same,binding signal,HOXA2 [10],"10.4 upbm affinity estimate (log intensity, higher = more binding, comparable within an allelic series)"
same,binding signal,NKX3-2 [6],"10.4 upbm affinity estimate (log intensity, higher = more binding, comparable within an allelic series)"
same,binding signal,HOXA2 [11],"7.06 upbm affinity estimate (log intensity, higher = more binding, comparable within an allelic series)"
same,binding signal,NKX2-5 [2],"8.8 upbm affinity estimate (log intensity, higher = more binding, comparable within an allelic series)"
same,binding signal,NKX3-2 [7],"10.3 upbm affinity estimate (log intensity, higher = more binding, comparable within an allelic series)"
CCCCTGCG,binding signal,NKX2-5 [1],"8.68 upbm affinity estimate (log intensity, higher = more binding, comparable within an allelic series)"
same,binding signal,NKX2-5 [2],"8.4 upbm affinity estimate (log intensity, higher = more binding, comparable within an allelic series)"
AGCCGGGG,binding signal,NKX2-5 [1],"9.08 upbm affinity estimate (log intensity, higher = more binding, comparable within an allelic series)"
same,binding signal,NKX2-5 [2],"9.03 upbm affinity estimate (log intensity, higher = more binding, comparable within an allelic series)"
CACCCCCG,binding signal,NKX2-5 [1],"8.95 upbm affinity estimate (log intensity, higher = more binding, comparable within an allelic series)"
same,binding signal,NKX2-5 [2],"9 upbm affinity estimate (log intensity, higher = more binding, comparable within an allelic series)"
CCGGACCG,binding signal,NKX2-5 [1],"8.49 upbm affinity estimate (log intensity, higher = more binding, comparable within an allelic series)"
same,binding signal,NKX2-5 [2],"8.49 upbm affinity estimate (log intensity, higher = more binding, comparable within an allelic series)"
CCCCCCGG,binding signal,NKX2-5 [1],"8.2 upbm affinity estimate (log intensity, higher = more binding, comparable within an allelic series)"
same,binding signal,NKX2-6 [3],"8.56 upbm affinity estimate (log intensity, higher = more binding, comparable within an allelic series)"
same,binding signal,NKX2-5 [2],"8.1 upbm affinity estimate (log intensity, higher = more binding, comparable within an allelic series)"
CGGTGGGC,binding signal,NKX2-5 [1],"9.02 upbm affinity estimate (log intensity, higher = more binding, comparable within an allelic series)"
same,binding signal,NKX2-6 [3],"9.22 upbm affinity estimate (log intensity, higher = more binding, comparable within an allelic series)"
same,binding signal,NKX2-5 [2],"9.07 upbm affinity estimate (log intensity, higher = more binding, comparable within an allelic series)"
AGTCCCGG,binding signal,NKX2-5 [1],"8.88 upbm affinity estimate (log intensity, higher = more binding, comparable within an allelic series)"
same,binding signal,NKX2-6 [4],"9.31 upbm affinity estimate (log intensity, higher = more binding, comparable within an allelic series)"
same,binding signal,NKX2-6 [5],"9.26 upbm affinity estimate (log intensity, higher = more binding, comparable within an allelic series)"
same,binding signal,NKX2-5 [2],"8.88 upbm affinity estimate (log intensity, higher = more binding, comparable within an allelic series)"
CCCCCAAC,binding signal,NKX2-5 [1],"8.66 upbm affinity estimate (log intensity, higher = more binding, comparable within an allelic series)"
same,binding signal,HOXA2 [8],"6.99 upbm affinity estimate (log intensity, higher = more binding, comparable within an allelic series)"
same,binding signal,HOXA2 [9],"10.3 upbm affinity estimate (log intensity, higher = more binding, comparable within an allelic series)"
same,binding signal,HOXA2 [10],"10.3 upbm affinity estimate (log intensity, higher = more binding, comparable within an allelic series)"
same,binding signal,HOXA2 [11],"6.95 upbm affinity estimate (log intensity, higher = more binding, comparable within an allelic series)"
same,binding signal,NKX2-5 [2],"8.6 upbm affinity estimate (log intensity, higher = more binding, comparable within an allelic series)"
CAGCCCCC,binding signal,NKX2-5 [1],"8.75 upbm affinity estimate (log intensity, higher = more binding, comparable within an allelic series)"
same,binding signal,NKX2-5 [2],"8.67 upbm affinity estimate (log intensity, higher = more binding, comparable within an allelic series)"
ACCGGTCC,binding signal,NKX2-5 [1],"8.75 upbm affinity estimate (log intensity, higher = more binding, comparable within an allelic series)"
same,binding signal,NKX2-5 [2],"8.88 upbm affinity estimate (log intensity, higher = more binding, comparable within an allelic series)"
CAGAGCCG,binding signal,NKX2-5 [1],"8.74 upbm affinity estimate (log intensity, higher = more binding, comparable within an allelic series)"
same,binding signal,HOXB6 [12],"8.99 upbm affinity estimate (log intensity, higher = more binding, comparable within an allelic series)"
same,binding signal,NKX2-5 [2],"8.8 upbm affinity estimate (log intensity, higher = more binding, comparable within an allelic series)"
same,binding signal,HOXB6 [13],"9 upbm affinity estimate (log intensity, higher = more binding, comparable within an allelic series)"
